Assay results from PubChem BioAssay (NCI).
This is part of a sample that, as a whole, favours compounds with a hit. Of some 83,000 tested, about 20% had one in any assay.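 Method: cells in 96-well plates; compound added at one concentration; 48 h incubation; percent growth measured; values under 10 scored active.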 Active and inactive are the calls of the source.

What was measured:
Experiment in all cases: NCI-60 one-dose screen, 48 h (100 = growth as untreated, 0 = no growth, -100 = all killed)
Settings in all cases: 10 µM
DU-145 prostate = tested on: DU-145 prostate
K-562 leukemia = tested on: K-562 leukemia
MALME-3M melanoma = tested on: MALME-3M melanoma
MDA-MB-231 breast = tested on: MDA-MB-231 breast
RXF 393 renal = tested on: RXF 393 renal
SF-268 CNS = tested on: SF-268 CNS
SF-295 CNS = tested on: SF-295 CNS
SF-539 CNS = tested on: SF-539 CNS
M14 melanoma = tested on: M14 melanoma
HCT-15 colon = tested on: HCT-15 colon
HT29 colon = tested on: HT29 colon
SNB-75 CNS = tested on: SNB-75 CNS
SNB-19 CNS = tested on: SNB-19 CNS
PC-3 prostate = tested on: PC-3 prostate
SK-MEL-5 melanoma = tested on: SK-MEL-5 melanoma
UACC-62 melanoma = tested on: UACC-62 melanoma
LOX IMVI melanoma = tested on: LOX IMVI melanoma
SK-MEL-28 melanoma = tested on: SK-MEL-28 melanoma
UACC-257 melanoma = tested on: UACC-257 melanoma
U251 CNS = tested on: U251 CNS

Measured: growth

CCC(C)[C@H](NC(C)=O)C(=O)N[C@@H](CCCNC(=N)N)C(=O)N[C@@H](CCCCN)C(=O)N[C@@H](CC1CCC(O)CC1)C(=O)NC(C(=O)N[C@@H](CCSC)C(=O)N[C@@H](CCCNC(=N)N)C(=O)N[C@@]1(C)CCC/C=C\CCC[C@@](C)(C(=O)NC(C(=O)N[C@@H](CCC(=O)O)C(=O)N[C@@H](CC(C)C)C(=O)N[C@H](C(=O)N[C@@H](CCC(=O)O)C(N)=O)C(C)C)[C@@H](C)O)NC(=O)[C@H](CCC(N)=O)NC(=O)[C@H](CC(C)C)NC(=O)[C@H](CC(C)C)NC1=O)[C@@H](C)O (stereo partly drawn)
inactive: DU-145 prostate 93.7% | K-562 leukemia 95.4% | MALME-3M melanoma 102% | MDA-MB-231 breast 98.8% | RXF 393 renal 86.4% | SF-268 CNS 47.9% | SF-295 CNS 101% | SF-539 CNS 97.7% | M14 melanoma 75.6% | HCT-15 colon 100% | HT29 colon 90.6% | SNB-75 CNS 107% | SNB-19 CNS 110% | PC-3 prostate 99.1% | SK-MEL-5 melanoma 102% | UACC-62 melanoma 99.6% | LOX IMVI melanoma 109% | SK-MEL-28 melanoma 94.6%

COc1ccc2nc3cc(Cl)ccc3c(N)c2c1
active: DU-145 prostate -96.8% | K-562 leukemia -60.6% | MALME-3M melanoma -71.8% | MDA-MB-231 breast -94.1% | RXF 393 renal -98.1% | SF-268 CNS -85.7% | SF-539 CNS -90.3% | UACC-257 melanoma -81.2% | M14 melanoma -95.6% | HCT-15 colon -65% | HT29 colon -67.3% | SNB-75 CNS -99.3% | U251 CNS -74.3% | PC-3 prostate -73% | SK-MEL-5 melanoma -95.6% | UACC-62 melanoma -96.4% | LOX IMVI melanoma -94.7% | SK-MEL-28 melanoma -98.4%

CC(=O)N[C@H](C(=O)N[C@@H](CCCNC(=N)N)C(=O)N[C@@H](CCCCN)C(=O)N[C@@H](CCCNC(=N)N)C(=O)N[C@]1(C)CCCCCC/C=C\CCC[C@@](C)(C(=O)N[C@@H](CCCNC(=N)N)C(=O)N[C@@H](CCC(=O)O)C(=O)N[C@@H](CC(C)C)C(=O)N[C@H](C(=O)N[C@@H](CCC(=O)O)C(N)=O)C(C)C)NC(=O)[C@H](CCC(N)=O)NC(=O)[C@H](CC(C)C)NC(=O)[C@H](CC(C)C)NC(=O)[C@H](CCCNC(=N)N)NC(=O)[C@H](CCCNC(=N)N)NC(=O)[C@H](CC(C)C)NC1=O)C(C)C
inactive: SF-295 CNS 14.3% | LOX IMVI melanoma 29.4%
active: DU-145 prostate -72.7% | K-562 leukemia -18.8% | MALME-3M melanoma -28.7% | MDA-MB-231 breast -39.5% | RXF 393 renal -51.5% | SF-268 CNS -51.5% | SF-539 CNS -47% | M14 melanoma -41.9% | HCT-15 colon -10.8% | SNB-75 CNS 2.79% | U251 CNS -40.9% | PC-3 prostate -4.64% | SK-MEL-5 melanoma -68.8% | UACC-62 melanoma -43.3% | SK-MEL-28 melanoma -29.7%
